According to PubChem BioAssay AID1159580 (chemical genetic matrix, 2015):
Hit rate of the full screen: of about 5,500 compounds, about 2,000 (36%) were called active. Another 18% or so got no clear call; they are omitted. No stated cut-off is given here; in the data, active means normalized growth mostly below about 0.91 (no sharp cut-off); inconclusive means no clear call, values can overlap the other calls; inactive means mostly above about 0.92. Some of the results follow.

Assay: chemical genetic growth profiling, strain panel (AID 1159580);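 further: tested at 20 µM; growth read once vehicle control cultures reached saturation at 30 °C; 1 = growth at the plate median or of vehicle wells; lower values mean less growth of the strain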
Settings: S. cerevisiae deletion strains, growth OD

Measured: normalized growth

CC(N)=NCCCC[C@@H](N)C(=O)O
inactive: locus YAL013W, strain DEP1, active compounds read low 1.01 | locus YAL040C, strain CLN3, active compounds read low 0.998 | locus YCL061C, strain MRC1 (second series), active compounds read low 1.01 | locus YDR150W, strain NUM1, active compounds read low 1 | locus YDR363W, strain ESC2, active compounds read low 1.01 | locus YER002W, strain NOP16, active compounds read low 0.994 | locus YJR075W, strain HOC1, active compounds read low 1 | locus YMR263W, strain SAP30, active compounds read low 1.01 | locus YNL128W, strain TEP1, active compounds read low 1.02 | locus YNL175C, strain NOP13, active compounds read low 1 | locus YNL197C, strain WHI3, active compounds read low 1.01 | locus YNL224C, strain SQS1, active compounds read low 1.01 | locus YNL322C, strain KRE1, active compounds read low 1.02 | locus YOR083W, strain WHI5 (second series), active compounds read low 1.01 | locus YPL055C, strain LGE1, active compounds read low 1
